Inconclusive results are not listed. Unmarked numbers belong to inactive results. Active and inactive are the calls of the source. Calls come from the whole dose curve; as a rule, active = well fitted inhibition curve with a large enough effect; inconclusive = small, poorly fitted or top-dose-only effect; inactive = no such curve, though single readings can be large or run the other way.
Test system: Zika virus NS2B-NS3 protease (unlinked complex)
Experiment: Primary screen GU Rhodamine qHTS for Zika virus inhibitors: Unlinked NS2B-NS3 protease assay (AID 1347159); note: nearly all actives have a fitted effect of over 60% in size
Details: Recombinant ZIKV NS2B-NS3 protease, Rhodamine110 substrate fluorescence; series mostly up to 107 µM; activity change, negative = inhibition: at the top concentration
Procedure, shortened: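 Noncovalent NS2B hydrophilic domain–NS3 protease domain complex (25 nM) preincubated 15 min at room temperature with compounds (up to 114 microM) in 10 mM Tris-HCl pH 8.0, 0.01% Tween 20; 1.5 microM Rhodamine110 substrate added, fluorescence change over 15 min fitted to Hill equation.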
% is set by controls: 0 for no effect and ±100 for the full control effect.

| SMILES | activity change, negative = inhibition |
| --- | --- |
| N#Cc1ccc(COC[C@H]2O[C@@H](n3c(NCc4ccc(Cl)c(Cl)c4)nc4c(N)ncnc43)[C@H](O)[C@@H]2O)cc1 | 17.3% [at 57.1 µM] |
| Cc1nc(NC(=O)N2CCCC2C(N)=O)sc1-c1ccnc(C(C)(C)C(F)(F)F)c1 (stereo not given) | -3.54% |
| CCOc1cn(-c2ccc(F)cc2C)nc1C(=O)Nc1ccc(Oc2ccnc3cc(OC)c(OC)cc23)c(F)c1 | 96.2% |
| Cc1nc(Nc2ccc(F)cc2)nc(N2CCc3ccccc3C2C)c1C (stereo not given) | 182% |

Test system: Zika virus NS2B-NS3 protease (linked construct)
Experiment: Primary screen NINDS Rhodamine qHTS for Zika virus inhibitors (AID 1347160); note: nearly all actives have a fitted effect of over 55% in size; note: potency is the fitted concentration of half-maximal effect
Details: purified NS2B-NS3 protease, Rhodamine110 substrate fluorescence; series mostly up to 57.1 µM; activity change, negative = inhibition: at the top concentration
Procedure, shortened: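 Purified linked NS2B-NS3 protease (NS2B hydrophilic domain joined to NS3 protease by flexible linker), 25 nM in 10 mM Tris-HCl pH 8.0, 0.01% Tween 20. Compounds titrated, 15 min preincubation at room temperature; 1.5 microM Rhodamine110 substrate, FITC fluorescence change over 15 min.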

| SMILES | activity change, negative = inhibition | outcome | Potency |
| --- | --- | --- | --- |
| Cc1cc(-c2cc(OC(=O)c3ccccc3)ccc2Cl)cc2nnc(Nc3ccc(OCCN4CCCC4)cc3)nc12 | 89.6% [at 33.1 µM] | – | – |
| COC1CC(=O)C23C(=O)NC(Cc4c[nH]c5ccccc45)C2C(C)C2(C)OC2C3/C=C/CC(C)CC1O (stereo not given) | – | inactive [at 33.1 µM] | – |
| COc1ccc2[nH]c(=O)c3c(c2c1)OC(C)(C)C=C3 | -0.413% | – | – |
| CO[C@H]1C[C@@H]2CC[C@@H](C)[C@@](O)(O2)C(=O)C(=O)N2CCCC[C@H]2C(=O)O[C@H]([C@@H](C)C[C@@H]2CC[C@@H](O)[C@H](OC)C2)CC(=O)[C@H](C)/C=C(\C)[C@@H](O)[C@@H](OC)C(=O)[C@H](C)C[C@H](C)/C=C/C=C/C=C/1C | -5.84% | – | – |
| CC1OC(=O)C[C@@H]2C(C(=O)O)=CO[C@@H](O[C@H]3O[C@H](CO)[C@@H](O)[C@H](O)[C@H]3O)[C@H]12 (stereo not given in full) | 46.8% [at 33.1 µM] | – | – |
| O=C(c1ccc(F)cc1)N1CCCC(c2nc(-c3ccc(F)cc3)no2)C1 (stereo not given) | – | inactive | – |
| CC1(CO)CC(O)[C@]2(C(=O)O)CCC34CC3(C=CC3[C@]5(C)C(CC[C@]34C)C(C)(CO)[C@@H](O)[C@H](O)[C@@H]5O)C2C1 (stereo not given in full) | -18% [at 33.1 µM] | – | – |
| Fc1ccc(-c2nc(C3CCNCC3)sc2-c2ccnc(NC3CC3)n2)cc1 | 106% | – | – |
| Cc1cccc(-c2[nH]ncc2-c2ccnc3ccccc23)n1 | 18.8% | – | – |
| Cn1ncc(Cl)c1-c1cc(C(=O)N[C@H](CN)Cc2cccc(F)c2)sc1Cl | 185% | – | – |
| Cn1cc(-c2ccc(F)c(C(F)(F)F)c2)nc1C1CCN(c2ncnc3[nH]ncc23)CC1 | 16.8% [at 33.1 µM] | – | – |
| CCCCC1CCC(c2nc(-c3ccncc3)no2)CC1 (stereo not given) | 35.6% | – | – |
| Cc1ccc(NC(=O)N2CCN(c3nc(N)nc4sc(-c5cccnc5)nc34)CC2)cc1 | 11.2% | – | – |
| C=C1CC2OC(=O)C(=C)C2C(OC(=O)/C(C)=C\C)CC2(C)OC1=CC2=O (stereo not given) | 5.61% [at 33.1 µM] | – | – |
| Cc1cc(-c2nc3cc(F)ccc3s2)ccc1NC(=O)[C@@H](N)CCCCN | 34.3% | – | – |
| C=C1[C@H]2CC[C@H](C(=O)O)[C@@]23CC[C@H](C3)C1(C)C | -4.33% | – | – |

| SMILES | activity change, negative = inhibition | outcome | Potency |
| --- | --- | --- | --- |
| CC(=O)O[C@H]1CC2C(COC(=O)CC(C)C)=CO[C@@H](OC(=O)CC(C)C)C2[C@]12CO2 (stereo not given in full) | -12.3% [at 33.1 µM] | – | – |
| Cc1ccc(-c2ncccn2)c(C(=O)N2C[C@H](COc3ccc(F)cn3)CC[C@H]2C)c1 | 10.4% | – | – |
| CC(=O)O[C@H]1C[C@@](O)(C(C)C)[C@@H]2[C@@H](OC(=O)c3ccc(O)cc3)CC(C)=CC[C@@]12C | -22% [at 33.1 µM] | – | – |
| O=C(CSc1nc2ccccc2c(=O)n1-c1ccccc1)Nc1ccc2c(c1)CCC2 | 7.97% | – | – |
| C=C[C@@]12COC(=O)C(=C)[C@@H]1[C@@H](O)[C@H](C(=C)C(=O)OC)[C@@H](O)C2 | – | inactive [at 33.1 µM] | – |
| C=C1C(=O)O[C@@H]2C[C@H](C)[C@@H]3CC(=O)[C@H](O)[C@@]3(C)C[C@H]12 | – | inactive | – |
| CN(c1ccc(NC(=O)Nc2ccccc2)cc1)S(=O)(=O)c1cnn(-c2ccc(F)cc2)c1 | – | inactive | – |
| CC(C)(C)[C@H](NC(=O)c1ccc(N)c(Cl)c1)C(=O)N1CCC[C@H]1C(=O)N[C@H](C#N)CC(=O)O | 20.1% | – | – |
| COc1ccc([C@H]2Cc3cccc(O)c3C(=O)O2)cc1OC | 26% | – | – |
| C=C1CC[C@@H]2[C@](C)(CO)[C@H](O)CC[C@@]2(C)[C@@H]1C/C=C1/C(=O)OCC1OC(=O)/C(=C/CO)C(O)C[C@@H]1C(=C)CC[C@@H]2[C@](C)(CO)[C@H](O)CC[C@]21C (stereo not given in full) | – | inactive [at 15.1 µM] | – |
| CCC(C)/C=C(C)/C=C/C1=CC2=C(Cl)C(=O)C(C)(OC(C)=O)C(=O)C2(O)C(OC)O1 (stereo not given) | – | – | 11.2 µM (active) |
| Cn1c(CO)c(-c2ccccc2)c2cc([N+](=O)[O-])ccc21 | – | inactive | – |
| C=C1C(=O)OC2C=C(C)CC/C=C(\CO)CC(O)C12 (stereo not given) | 2.77% | – | – |
| COC(=O)C[C@H]1C(C)(C)[C@H](OC(=O)c2ccccc2)C2CC3=C4CC(=O)O[C@@H](c5ccoc5)[C@]4(C)CCC3[C@@]1(C)C2=O (stereo not given in full) | – | inactive [at 33.1 µM] | – |
| c1cc(NC2CCNCC2)nc(-c2cnc3ccccn23)c1 | -15.7% | – | – |
